Shiga inhibitor: inhibitors of Shiga toxin in Vero cells | Vero cells, Shiga toxin protein synthesis inhibition reporter | inhibition, % at 38.7 µM | 290,000 tested, 9.2% active | AID 2315; in the data active = inhibition mostly above about 28%, no sharp cut-off; inactive = mostly below about 43%; also: 0% is about no effect
Cycloheximide cs: counter-screen for Shiga toxin inhibitors: cycloheximide protein synthesis inhibition; cell reporter, cycloheximide protein synthesis inhibition counterscreen; max response, %; 300,000 tested, 12% active; AID 2314; in the data active = max response mostly above about 13%, no sharp cut-off; inactive = mostly below about 14%; also: read at 38.3 µM for the half of the compounds with a filed dose; 0% is about no effect
NS1 function inh: blocks influenza NS1 protein function; Potency, µM (highest dose often 46.1 µM), for inactives: at the highest dose activity, positive = more growth; 270,000 tested, 0.4% active; AID 2326; calls by dose curve; also: potency is read from the fitted curve at half-maximal effect; actives are rising curves; nearly all actives have a fitted effect of over 50% in size
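OD600 was taken as the measure of yeast growth restored by compound in an NS1-expressing S. cerevisiae strain. Cells had been washed out of glucose medium and diluted 1:100 into galactose -URA medium, pH 6.0.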
LmPK inh: inhibitors of Leishmania mexicana pyruvate kinase | Q27686 | 290,000 tested, 0.37% active | purified LmPK, Kinase-Glo ATP luminescence, 1 h | Potency, µM (titrated, usually from 57.5 µM), for the others: at the highest dose activity change, negative = inhibition, most hits filed as inhibitors; also: potency is read from the fitted curve at half-maximal effect; % is scaled to controls: 0 for no effect and ±100 for the full control effect
Target sequence (Q27686 whole entry, looked up): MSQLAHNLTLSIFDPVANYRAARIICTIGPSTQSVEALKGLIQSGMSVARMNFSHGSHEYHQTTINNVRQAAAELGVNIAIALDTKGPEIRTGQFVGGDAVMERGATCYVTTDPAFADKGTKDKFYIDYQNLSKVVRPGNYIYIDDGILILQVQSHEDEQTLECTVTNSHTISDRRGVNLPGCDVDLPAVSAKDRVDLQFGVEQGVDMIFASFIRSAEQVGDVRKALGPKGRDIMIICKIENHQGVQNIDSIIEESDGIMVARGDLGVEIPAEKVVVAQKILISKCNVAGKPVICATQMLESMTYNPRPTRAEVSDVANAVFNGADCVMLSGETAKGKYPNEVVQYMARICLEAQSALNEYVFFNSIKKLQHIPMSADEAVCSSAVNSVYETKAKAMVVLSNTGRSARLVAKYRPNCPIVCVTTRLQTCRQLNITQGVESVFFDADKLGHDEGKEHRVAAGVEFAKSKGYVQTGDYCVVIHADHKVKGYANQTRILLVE
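Kinase-Glo luminescence read after 1 h RT reaction of 0.1 nM LmPK with 0.5 mM PEP and 0.1 mM ADP. Activity scaled between uninhibited and enzyme-free controls.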
FBPA Giardia inh: Giardia lamblia aldolase inhibition. A8B2U2. purified Giardia FBPA. Potency, µM (highest dose often 59.6 µM), for inactives: at the highest dose activity, negative = inhibition, hits mostly inhibitors. 290,000 tested, 0.71% active. AID 2451; also: potency is read from the fitted curve at half-maximal effect; % is scaled to controls: 0 for no effect and ±100 for the full control effect; nearly all actives have a fitted effect of over 55% in size
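Giardia FBPA (40 nM reagent) was preincubated 10 min at RT with compound (up to 57.5 uM final), then substrate plus GAPDH/TPI/NAD/arsenate coupling system with diaphorase/resazurin was added; resorufin fluorescence (525/598 nm) was read after 20 min.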
An asterisk follows results filed as active; i = inactive; ? = inconclusive; . = no result given; [ ] = remark or other dose. Compounds with a hit are over-represented: about 14% of the library has one in this group of screens. Unless noted, calls follow the shape of the dose curve; as a rule, active = well fitted curve in the direction sought with a large enough effect; inconclusive = small, poorly fitted or top-dose-only effect, or another doubt; inactive = no such curve, though single readings can be large; an effect the other way counts as inactive or inconclusive.

SMILES	Shiga inhibitor	Cycloheximide cs	NS1 function inh	LmPK inh	FBPA Giardia inh
Fc1ccc(NC2=NCCS2)cc1Cl	6	0	-43%	-1%	-12%
CC(=O)Nc1cccc(/C(C)=N/NC(=O)c2cc(-c3ccncc3)nc3ccccc23)c1	-10	-2	-4%	0%	5%
COC(=NC1CCCCC1)C(O)c1c[nH]c2ccccc12 (configuration not stated)	-7	-2	-3%	7%	3%
N=C1C(c2nc3ccccc3[nH]2)=C(O)CN1C1CCCCC1	55*	31*	-4%	-1%	-12%
Cc1cccc(C(=O)N2CCN(Cc3nc4sc5c(c4c(=O)[nH]3)CCCC5)CC2)c1	-4	-2	3%	1%	.
Cc1ccc(NC(=O)c2cccc(OCc3c(C)noc3C)c2)cc1	39	29*	-61%	1%	-1%
CCOc1ccc(-c2cc(C(=O)N/N=C/c3cccnc3)c3ccccc3n2)cc1	62*	26*	14%	-8%	.
Cc1cc(SCC(=O)N/N=C/c2ccc(O)c(O)c2O)c(C)cc1Br	-17	-3	-95%	-4%	3.5µM*
CC(C)(C)NC(=O)COC(=O)c1ccc(O)cc1	19	17*	8%	3%	9%
CCOC(=O)C1(CC2CCCCO2)CCN(C(=O)Nc2ccccc2)CC1 (configuration not stated)	35*	29*	5%	-8%	5%
O=C(CSc1ccc(Cl)cc1)NC(=O)NCc1ccco1	19	-1	.	0%	2%
Cc1ccc2nc(Cl)c(C3CC(c4cccs4)=NN3C(=O)CCCC(=O)O)cc2c1 (configuration not stated)	13	2	-4%	-8%	8%
O=c1[nH]c(CN2CCCCC2)nc2ccccc12	9	17	-3%	-1%	-8%
CCNc1oc(-c2cccc3ccccc23)nc1C#N	58*	27	-1%	3%	14%
CCc1nc(SCc2ccc(OC)cc2)n[nH]1	32*	30*	20%	-1%	-12%
O=c1[nH]c(SCc2ccccc2)nc2ccsc12	24	36*	.	-5%	-9%
Cc1ccc(-c2nnnn2CS(=O)(=O)c2ccccc2)cc1	20	19*	-4%	-7%	4%
c1ccc2nc(N3CCOCC3)cnc2c1	18	17*	13%	-4%	5%
c1ccc(NC2=Nc3cccc4cccc2c34)cc1	6	21*	.	-1%	-19%
COc1ccc(C(=O)NN2CCCCC2)cc1OC	-10	-2	1%	1%	-5%
CC(C)c1ccc(NC(=O)CCc2ccccc2)cc1	136*	56*	-42%	-3%	1%
COC(=O)c1ccccc1NC(=O)c1ccccc1N(C)S(=O)(=O)c1ccccc1	-7	-8	-12%	2%	2%
Cc1cccc(-c2cc(N)n(-c3ccccc3)n2)c1	65*	45*	.	?	-1%
O=C(Nc1nccs1)c1ccc(-c2ccc(Cl)cc2Cl)o1	50*	26*	-3%	0%	7%
COc1ccc(-c2nc(NC(=O)C3=NN(c4cccc(C)c4)C(=O)CC3)sc2C)cc1	-5	17*	.	6%	-9%
SMILES	Shiga inhibitor	Cycloheximide cs	NS1 function inh	LmPK inh	FBPA Giardia inh
Cc1nc(C/C(=N\N)c2ccc(O)cc2O)cs1	64	25*	4%	-2%	-10%
O=C(NC1CCCC1)C(c1ccncc1)N(Cc1ccco1)C(=O)c1ccc(-c2ccccc2)[nH]1 (configuration not stated)	33	7	.	9%	-6%
Nc1n[nH]c(-c2cccc([N+](=O)[O-])c2)n1	-9	-3	26%	1%	4%
Cc1nc(N)ncc1Sc1ccccc1	-13	-1	-4%	3%	-12%
COc1ccc(NC(=O)Nc2nnc(CC(=O)Nc3ccccc3)s2)cc1	1	2	-1%	4%	3%
CC(=O)OCC(NC(=O)C(Cc1ccccc1)NC(=O)OC(C)(C)C)C1OC(n2cc(F)c(=O)[nH]c2=O)C(OC(C)=O)C1OC(C)=O (configuration not stated)	-9	-2	.	.	3%
COC(=O)c1ccc(NC(C)=O)o1	-20	-3	7%	-4%	6%
Cc1cc(N2CCOCC2)nc2ccccc12	49*	15*	0%	1%	-8%
COc1cccc(/C=C/c2ccc3cccc(O)c3n2)c1	121*	47*	-1%	-10%	-8%
Cc1ccnc(NC(=S)NC(=O)c2cccs2)c1	160*	78*	-25%	-14%	?
O=C(COc1ccc2ccccc2c1)Nc1nccs1	52*	42*	-3%	-27%	-8%
CCCCc1nnc(NC(=O)C=C(C)C)s1	19	5	4%	-4%	0%
Cn1c(=O)c(CCc2ccccc2)nc2cnc(N3CCOCC3)nc21	.	.	.	.	3%
CCN(CC)C(=O)C(=O)c1cn(CCOc2ccccc2)c2ccccc12	19	0	-13%	1%	-3%
COc1ccccc1NC(=S)NNC(=O)c1ccc(O)cc1	27	24*	1%	-11%	9%
Nc1ccc2oc(-c3ccc4nc[nH]c4c3)nc2c1	27	16*	8%	?	-19%
Cc1ccc(CNC(=S)NC2CCCCC2)cc1	-3	-1	-58%	6%	-5%
O=C(CSc1nncs1)Nc1ccc2c(c1)OCCO2	58*	59*	-1%	0%	-9%
CCOC(=O)C1(Cc2ccccc2Cl)CCN(C(=O)CN2CCOC2=O)CC1	75*	43*	-4%	3%	1%
CN(Cc1cc2ccccc2[nH]c1=O)S(=O)(=O)c1ccccc1	33	19*	-4%	3%	-4%
O=C1Nc2ccccc2Sc2ccccc21	-32	-4	3%	0%	-18%
c1ccc(CN2CCC(=NNc3nc4ccccc4[nH]3)CC2)cc1	31	33*	.	1%	-10%
CC1CC(C)CN(C(=O)c2ccc(N3CC4CC(C3)c3cccc(=O)n3C4)c([N+](=O)[O-])c2)C1 (configuration not stated)	-11	-3	5%	2%	-4%
O=C(NC(=S)NCc1ccccc1)c1ccc2c(c1)OCO2	-52	19*	16%	-2%	-4%
CCOc1ccc(Nc2cc(C)c3ccccc3n2)cc1	94*	49*	-40%	1%	12%
O=C(c1ccco1)n1nc(-c2ccccc2)nc1SCc1ccccc1	31	32	-4%	4%	-4%
CCOC(=O)C1CCN(C(C(=O)Nc2ccc3c(c2)OCCO3)c2ccccc2)CC1 (configuration not stated)	-3	-1	-18%	1%	-1%
c1ccc2c(c1)NC1(CCCC1)n1c-2nc2ccccc21	92*	27*	-37%	-4%	10%

Screens deposited in PubChem by National Center for Advancing Translational Sciences (NCATS).
